CF NFkB inh = blocks PAF-induced NF-kB reporter in cystic fibrosis cells; KKLEB NF-kB-GFP reporter, GFP fluorescence overnight; hit rate 0.86% among 360,000; AID 588850; inhibition, % at 5 µM;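 active = at least 50% inhibition at 5 µM, scaled per plate between neutral and stimulator controls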;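 also: PAF is a Pseudomonas aeruginosa culture filtrate used as stimulus; plate controls were PAF-stimulated DMSO wells for no effect and unstimulated DMSO wells for full effect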
KKLEB tox = reduces viability of KKLEB cystic fibrosis airway cells. activity change (cytotoxicity), % at 5 µM. hit rate 0.36% among 360,000. KKLEB CF airway cells viability, ATPlite luminescence, overnight; hits give low values; cells stimulated with P. aeruginosa culture filtrate;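 active = corrected activity change at or below -50% at 5 µM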
ABHD5-PLIN5 inh = ABHD5-PLIN5 protein interaction inhibition; Q00G26+Q8WTS1; Split G. princeps luciferase complementation, luminescence, 4 h; inhibition, % at 4 µM; hit rate 0.78% among 360,000; AID 602281;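 active = inhibition above the mean inhibition across every tested compound plus 3 SD, cut at about 22% in these data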;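 also: 0% = DMSO only wells and the 100% control is not disclosed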
Target sequence (Q00G26 whole entry, looked up): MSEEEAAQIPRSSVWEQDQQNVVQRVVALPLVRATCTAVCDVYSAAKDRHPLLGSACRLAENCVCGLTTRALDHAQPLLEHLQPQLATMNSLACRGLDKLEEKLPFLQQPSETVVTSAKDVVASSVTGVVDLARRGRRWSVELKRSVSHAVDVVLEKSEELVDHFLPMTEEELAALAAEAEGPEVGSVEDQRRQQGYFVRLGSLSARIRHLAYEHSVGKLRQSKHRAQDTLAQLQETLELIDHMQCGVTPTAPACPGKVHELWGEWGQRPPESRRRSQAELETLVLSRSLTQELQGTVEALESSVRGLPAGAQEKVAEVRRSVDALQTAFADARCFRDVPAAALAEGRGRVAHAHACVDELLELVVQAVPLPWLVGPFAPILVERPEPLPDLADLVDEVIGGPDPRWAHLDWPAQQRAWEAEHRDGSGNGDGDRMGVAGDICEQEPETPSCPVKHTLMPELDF
Target sequence (Q8WTS1 whole entry, looked up): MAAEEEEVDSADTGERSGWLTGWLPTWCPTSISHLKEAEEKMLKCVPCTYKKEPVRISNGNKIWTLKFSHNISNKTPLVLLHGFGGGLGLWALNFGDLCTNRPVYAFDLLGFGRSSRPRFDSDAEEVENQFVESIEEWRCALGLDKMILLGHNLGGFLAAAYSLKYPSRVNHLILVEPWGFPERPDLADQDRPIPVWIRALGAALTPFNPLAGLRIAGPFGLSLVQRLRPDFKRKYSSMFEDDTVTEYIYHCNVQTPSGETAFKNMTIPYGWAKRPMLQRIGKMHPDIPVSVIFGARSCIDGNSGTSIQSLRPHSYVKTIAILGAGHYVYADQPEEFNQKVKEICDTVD
HIF-2a inh = inhibitors of HIF-2a. 786-0 RCC cells HIF-2a reporter, luciferase luminescence, overnight. inhibition, % at 18.8 µM. hit rate 0.72% among 360,000;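 active = inhibition of the luminescence signal of 40% or more relative to plate controls, in a single-dose primary screen at 18.75 µM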
Peg3 prom inh-1 = Peg3 promoter activity inhibition | HeLa PEG-Prom luciferase reporter, luminescence, overnight | inhibition, % at 20 µM | hit rate 1.7% among 360,000;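 active = inhibition of at least 50% at 20 µM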
MITF TRPM1 inh = reduces MITF-dependent TRPM1 promoter luciferase signal; SK-MEL-5 TRPM1 promoter luciferase, 24 h; inhibition, % at 12.5 µM; hit rate 0.83% among 330,000; AID 488899;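 active = mean inhibition across replicates of 60% or more, whatever share of single replicates reaches that level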
Peg3 prom inh-2 = confirmation of Peg3 promoter inhibitors | HeLa PEG-Prom luciferase reporter, luminescence, overnight | inhibition, % at 20 µM | shares compounds with Peg3 prom inh-1 | hit rate 84% among 1,300;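 active = at 20 µM dose, 40% or more inhibition averaged across four replicates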
CF NFkB conf = CF NF-kB inhibition confirmation, single concentration; hit rate 64% among 1,300; inhibition, % at 5 µM; shares compounds with CF NFkB inh; AID 602472; KKLEB CF airway cells, PAF-induced NF-kB-GFP fluorescence, overnight; in the data active = inhibition above about 40%;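 also: stimulus PAF is a Pseudomonas aeruginosa filtrate and not platelet activating factor; plate controls were DMSO wells with stimulus for no effect and unstimulated DMSO wells for full effect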
ABHD5 PLIN5 conf = confirmation of human ABHD5-PLIN5 interaction inhibitors. hit rate 67% among 2,200. biochemical ABHD5-PLIN5 interaction, luminescence. inhibition, % at 4 µM. shares compounds with ABHD5-PLIN5 inh; in the data active = inhibition above about 23%;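 also: 0% = DMSO vehicle wells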
HNF4 split-luc = active in HNF4 split-luciferase counter-screen for ABHD5-PLIN5 inhibitors. hit rate 77% among 2,200. HNF4 dimerization, luminescence, biochemical. inhibition, % at 4 µM. shares compounds with ABHD5-PLIN5 inh;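 active = mean inhibition across replicate wells exceeding the computed hit threshold, cut at about 13% in these data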;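 also: light from luciferase halves that rejoin when HNF4 fusion proteins dimerize; 0% = DMSO only wells and the 100% control is not given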
Mdm2-MdmX confirm = confirmation of inhibitors of human Mdm2/MdmX interaction, set 2 | shares compounds with HIF-2a inh | hit rate 99% among 740 | AID 504601 | inhibition, % at 8 µM | SaOS-2 split-luciferase Mdm2/MdmX complementation, luminescence;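 active = mean inhibition of the luminescence signal across two replicates at or above 26 percent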
HIF-2a inh conf = HIF-2a inhibition, single concentration confirmation; shares compounds with HIF-2a inh; 786-0 RCC cells, HIF-2a luciferase reporter luminescence, overnight; inhibition, % at 18.8 µM; hit rate 56% among 1,800; AID 651580;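 active = mean inhibition across four replicates of at least 40 percent at the single tested concentration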
HIF-1a cs = inhibits HIF-1a reporter, a counter-screen for HIF-2a inhibitors. hit rate 72% among 1,800. inhibition, % at 18.8 µM. MiaPaCa-2 HIF-1a luciferase reporter, desferoxamine, overnight. AID 651589. shares compounds with HIF-2a inh;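 active = mean inhibition of the reporter signal across four replicates at the single tested dose of 50% or more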
* = called active by the depositor; . = no result given. An excerpt weighted towards active compounds, which were near 3.1% of everything screened.

SMILES	CF NFkB inh	KKLEB tox	ABHD5-PLIN5 inh	HIF-2a inh	Peg3 prom inh-1	MITF TRPM1 inh	Peg3 prom inh-2	CF NFkB conf	others
C=CC12CN(C)C3C4COC(CC41)C1(C(=O)Nc4ccccc41)C32 (configuration not stated)	-1.5	-5.5	-6.3	10.8	20.3	.	.	.
COc1ccc(-n2nnnc2C(C2CC2)N2CCC3(CC2)C(=O)NCN3c2ccccc2)cc1 (configuration not stated)	19.2	-8.3	-1.3	33.4	24.9	.	.	.
Cc1ccc(-c2cc(-c3ccc(C)cc3)[n+](-c3ccccc3)c(-c3ccc(C)cc3)c2)cc1	31.5	-39.5	28.5*	57.5*	80.2*	102.2*	94.1*	.	ABHD5 PLIN5 conf=8.9;HNF4 split-luc=10.8
O=c1[nH]c2ccccc2n1C1CCN(C(c2cccc3ccccc23)c2nnnn2Cc2ccccc2)CC1 (configuration not stated)	85.9*	-47.8	10.0	-35.1	81.5*	.	.	104.8*
C=CC[C@@H](CC/C=C/C=C/CC/C=C\[C@@H]1CSC([C@@H]2C[C@@H]2C)=N1)OC	54.0*	-30.9	8.8	16.9	-10.3	67.4*	.	48.0*
O=C1NC(=O)N(Cc2ccc(F)cc2)C(=O)/C1=C\C=C\c1ccco1	77.8*	-3.4	29.5*	22.3	62.0*	93.1*	66.1*	.	ABHD5 PLIN5 conf=96.1*;HNF4 split-luc=61.9*
Cc1cccc(C)c1-n1nnnc1C(c1ccccc1OC(F)(F)F)N1CCC(n2c(=O)[nH]c3ccccc32)CC1 (configuration not stated)	72.6*	-28.5	5.7	-16.0	52.4*	.	67.6*	-0.1
COc1ccc(-n2nnnc2C(c2cccs2)N2CCC(n3c(=O)[nH]c4ccccc43)CC2)cc1 (configuration not stated)	79.2*	-18.3	7.3	-23.4	70.6*	.	.	96.8*
O=[N+]([O-])c1ccc(N2CCCC(C(F)(F)F)C2)c2ccncc12 (configuration not stated)	15.8	-9.0	7.6	27.3	2.5	13.4	.	.
Cc1cc(OCC(=O)N2CCC(C(=O)O)CC2)c2c3c(c(=O)oc2c1)CCCC3	-5.9	-0.8	0.8	7.1	7.8	-6.7	.	.
CC12C=CC(=O)CC1CCC1C2CCC2(C)C(O)C(O)CC12 (configuration not stated)	7.7	1.2	12.5	4.8	21.7	6.2	.	.
CC1=CC(O)C(O)C2(C)C1CC1OC(=O)CC3C(C)C(O)C(=O)C2C13CO (configuration not stated)	-16.1	12.1	1.6	45.5*	90.7*	17.9	20.3	.	HIF-2a inh conf=35.9;HIF-1a cs=-64.7
COc1ccc(-c2nc3ccc(Br)cn3c2CC(=O)N2CCCC2)cc1OC	.	.	13.7	-34.6	.	.	.	.
COc1ccc(-n2nnnc2C(c2cccc(OC)c2OC)N2CCC(n3c(=O)[nH]c4ccccc43)CC2)cc1 (configuration not stated)	84.1*	-22.8	4.7	9.6	55.3*	.	.	41.1*
C[n+]1c(-c2ccccc2)cc(-c2ccc(Cl)cc2)cc1-c1ccccc1	-23.2	-0.6	-3.2	17.1	1.7	43.8	.	.
O=C(c1cc(Cl)cc(Cl)c1)N1Cc2ccccc2-n2nncc2C1	-15.1	-8.3	-4.4	0.9	0.1	.	.	.
CCOP(=O)(OCC)c1cc(CC)ccc1O	3.1	-6.2	-2.7	20.3	11.6	-13.3	.	.
COc1ccc(-n2nnnc2C(c2cccc3ccccc23)N2CCC3(CC2)C(=O)NCN3c2ccccc2)cc1 (configuration not stated)	6.6	-25.1	7.0	15.3	14.5	.	.	.
c1ccc(-c2cc(-c3ccccc3)[n+](-c3ccccc3)c(-c3ccccc3)c2)cc1	29.2	-31.6	9.9	8.2	110.5*	92.4*	87.0*	.	Mdm2-MdmX confirm=101.7*
O=C1NC(=O)N(Cc2ccccc2)C(=O)/C1=C\c1ccco1	46.7	-1.1	3.7	16.8	17.3	35.3	.	.
O=c1[nH]cnc2nc(-c3ccc(N(CCCl)CCCl)cc3)[nH]c12	30.4	-10.7	2.9	-225.3	-145.3	-58.5	.	.
CCCN1CCc2cc(O)cc3c2[C@H]1Cc1ccc(O)c(O)c1-3	-57.8	5.0	-5.8	9.4	-6.2	-6.1	.	.
COc1ccc(C(c2nnnn2-c2c(C)cccc2C)N2CCC(n3c(=O)[nH]c4ccccc43)CC2)cc1 (configuration not stated)	60.2*	-11.5	12.9	-4.0	59.0*	.	47.7*	-0.6
CCOC(=O)c1ccccc1C(=O)OCC	1.1	5.0	-4.1	3.2	-1.5	8.8	.	.
COc1ccc(C[C@H]2NC[C@H](O)[C@H]2OC(C)=O)cc1	87.8*	-44.6	-1.1	90.6*	93.9*	82.9*	.	115.6*
O=C1NC2C(=CC(O)C(O)C2O)c2cc3c(c(O)c21)OCO3 (configuration not stated)	89.4*	-64.0*	-11.5	85.0*	99.6*	88.1*	97.5*	.	HIF-2a inh conf=83.8*;HIF-1a cs=105.7*
COc1cc(C2c3cc4c(cc3CC3COC(=O)C32)OCO4)cc(OC)c1O (configuration not stated)	54.5*	-29.7	-1.9	19.8	-49.1	58.4	.	70.7*
O=C1NCN(c2ccccc2)C12CCN(C(c1cc3ccccc3o1)c1nnnn1-c1ccc3c(c1)OCCO3)CC2 (configuration not stated)	21.4	-5.5	5.0	1.0	24.3	.	.	.

From PubChem BioAssay
